# Results reported in the supplement of paper PMC8728848.
# Many of the other results were omitted from the sample, so the strongest signals are more common in it than they were.
# B1: SSA (Sclerotinia sclerotiorum), A7XUK7 (protein)
# chain: MGFKGVGTYEIVPYQAPSLNLNAWEGKLEPGAVVRTYTRGDKPSDNAKWQVALVAGSGDSAEYLIINVHSGYFLTATKENHIVSTPQISPTDPSARWTIKPATTHQYEVFTINNKVSELGQLTVKDYSTHSGADVLSASAKTADNQKWYFDAK
# Key:
# Experiment in all cases: glycan array binding signal (z-score within array); higher = stronger binding
# Conditions in all cases: glycan notation: IUPAC condensed, linker removed
# Fuc(a1-2)Gal(b1-4)GlcNAc = biological target: Fuc(a1-2)Gal(b1-4)GlcNAc
# Procedure, shortened: (§1)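 From the Consortium for Functional Glycomics database, 3228 arrays were curated, keeping only those whose protein sequence was available. Binding is given as a within-array Z-score averaged across arrays sharing a protein sequence and across linkers. Negative Z-scores can be read as non-binding.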
# [1] = biological target: Fuc(a1-2)Gal(b1-4)[Fuc(a1-3)]GlcNAc(b1-2)Man(a1-3)[Fuc(a1-2)Gal(b1-4)[Fuc(a1-3)]GlcNAc(b1-2)Man(a1-6)]Man(b1-4)GlcNAc(b1-4)GlcNAc
# Procedure, shortened: as §1
# [2] = biological target: Fuc(a1-2)Gal(b1-4)[Fuc(a1-3)]GlcNAc(b1-3)Gal(b1-4)[Fuc(a1-3)]GlcNAc
# Procedure, shortened: as §1
# [3] = biological target: Fuc(a1-2)[Gal(a1-3)]Gal(b1-3)GlcNAc(b1-2)Man(a1-3)[Fuc(a1-2)[Gal(a1-3)]Gal(b1-3)GlcNAc(b1-2)Man(a1-6)]Man(b1-4)GlcNAc(b1-4)GlcNAc
# Procedure, shortened: as §1
# [4] = biological target: Fuc(a1-2)[Gal(a1-4)]Gal(b1-4)GlcNAc
# Procedure, shortened: as §1
# [5] = biological target: Fuc(a1-2)[GalNAc(a1-3)]Gal(b1-4)Glc
# Procedure, shortened: as §1
# [6] = biological target: Fuc(a1-2)[GalNAc(a1-4)]Gal(b1-4)GlcNAc
# Procedure, shortened: as §1
# Gal(a1-3)Gal(b1-3)GlcNAc = biological target: Gal(a1-3)Gal(b1-3)GlcNAc
# Procedure, shortened: as §1
# Gal(a1-3)GalNAc = biological target: Gal(a1-3)GalNAc
# Procedure, shortened: as §1
# [7] = biological target: Gal(b1-4)GlcNAc(b1-3)Gal(b1-4)GlcNAc(b1-3)Gal(b1-4)GlcNAc
# Procedure, shortened: as §1
# Gal6S(b1-4)GlcNAc6S = biological target: Gal6S(b1-4)GlcNAc6S
# Procedure, shortened: as §1
# GalNAc(a1-3)Gal = biological target: GalNAc(a1-3)Gal
# Procedure, shortened: as §1
# GalNAc(b1-3)Gal = biological target: GalNAc(b1-3)Gal
# Procedure, shortened: as §1
# [8] = biological target: GalNAc(b1-3)Gal(a1-4)Gal(b1-4)GlcNAc
# Procedure, shortened: as §1
# [9] = biological target: GalNAc(b1-3)Gal(a1-4)Gal(b1-4)GlcNAc(b1-3)Gal(b1-4)Glc
# Procedure, shortened: as §1
# GalNAc(b1-4)GlcNAc = biological target: GalNAc(b1-4)GlcNAc
# Procedure, shortened: as §1
# Glc(a1-6)Glc(a1-6)Glc = biological target: Glc(a1-6)Glc(a1-6)Glc
# Procedure, shortened: as §1
# [10] = biological target: GlcNAc(a1-4)Gal(b1-4)GlcNAc(b1-3)Gal(b1-4)[Fuc(a1-3)]GlcNAc(b1-3)Gal(b1-4)[Fuc(a1-3)]GlcNAc
# Procedure, shortened: as §1
# [11] = biological target: GlcNAc(b1-3)Gal(b1-4)GlcNAc(b1-3)Gal(b1-4)GlcNAc
# Procedure, shortened: as §1
# [12] = biological target: GlcNAc(b1-3)[GlcNAc(b1-6)]GlcNAc(b1-4)GlcNAc
# Procedure, shortened: as §1
# [13] = biological target: GlcNAc(b1-6)Gal(b1-4)GlcNAc
# Procedure, shortened: as §1
# Man(a1-2)Man(a1-3)Man = biological target: Man(a1-2)Man(a1-3)Man
# Procedure, shortened: as §1
# [14] = biological target: Neu5Ac(a2-3)Gal(b1-3)GalNAc(b1-3)Gal(a1-4)Gal(b1-4)Glc
# Procedure, shortened: as §1
# Neu5Ac(a2-3)Gal(b1-4)Glc = biological target: Neu5Ac(a2-3)Gal(b1-4)Glc
# Procedure, shortened: as §1
# [15] = biological target: Neu5Ac(a2-3)Gal(b1-4)GlcNAc(b1-2)Man(a1-3)[GlcNAc(b1-2)Man(b1-4)GlcNAc(b1-2)Man(a1-6)]Man(b1-4)GlcNAc(b1-4)GlcNAc
# Procedure, shortened: as §1
# [16] = biological target: Neu5Ac(a2-3)Gal(b1-4)GlcNAc(b1-3)Gal(b1-4)[Fuc(a1-3)]GlcNAc
# Procedure, shortened: as §1
# [17] = biological target: Neu5Ac(a2-6)Gal(b1-4)GlcNAc(b1-2)Man(a1-3)[GlcNAc(b1-2)Man(a1-6)]Man(b1-4)GlcNAc(b1-4)GlcNAc
# Procedure, shortened: as §1
# Neu5Ac(a2-8)Neu5Ac = biological target: Neu5Ac(a2-8)Neu5Ac
# Procedure, shortened: as §1
# [18] = biological target: Neu5Ac(b2-6)Gal(b1-4)GlcNAc
# Procedure, shortened: as §1
# [19] = biological target: Neu5Gc(a2-3)Gal(b1-4)GlcNAc
# Procedure, shortened: as §1
binder,measurement,setting,value
B1,glycan array binding signal (z-score),Fuc(a1-2)Gal(b1-4)GlcNAc,-0.112
same,glycan array binding signal (z-score),[1],-0.173
same,glycan array binding signal (z-score),[2],-0.407
same,glycan array binding signal (z-score),[3],-0.312
same,glycan array binding signal (z-score),[4],-0.198
same,glycan array binding signal (z-score),[5],-0.1
same,glycan array binding signal (z-score),[6],3.68
same,glycan array binding signal (z-score),Gal(a1-3)Gal(b1-3)GlcNAc,-0.253
same,glycan array binding signal (z-score),Gal(a1-3)GalNAc,0.053
same,glycan array binding signal (z-score),[7],-0.142
same,glycan array binding signal (z-score),Gal6S(b1-4)GlcNAc6S,0.403
same,glycan array binding signal (z-score),GalNAc(a1-3)Gal,6.1
same,glycan array binding signal (z-score),GalNAc(b1-3)Gal,3
same,glycan array binding signal (z-score),[8],4.61
same,glycan array binding signal (z-score),[9],6.97
same,glycan array binding signal (z-score),GalNAc(b1-4)GlcNAc,5.32
same,glycan array binding signal (z-score),Glc(a1-6)Glc(a1-6)Glc,-0.343
same,glycan array binding signal (z-score),[10],0.158
same,glycan array binding signal (z-score),[11],-0.207
same,glycan array binding signal (z-score),[12],-0.467
same,glycan array binding signal (z-score),[13],-0.344
same,glycan array binding signal (z-score),Man(a1-2)Man(a1-3)Man,-0.3
same,glycan array binding signal (z-score),[14],-0.295
same,glycan array binding signal (z-score),Neu5Ac(a2-3)Gal(b1-4)Glc,-0.186
same,glycan array binding signal (z-score),[15],-0.291
same,glycan array binding signal (z-score),[16],-0.158
same,glycan array binding signal (z-score),[17],-0.226
same,glycan array binding signal (z-score),Neu5Ac(a2-8)Neu5Ac,-0.215
same,glycan array binding signal (z-score),[18],-0.415
same,glycan array binding signal (z-score),[19],-0.366
